BAZ2B inh: qHTS Assay for Inhibitors of BAZ2B; Bromodomain adjacent to zinc finger domain protein 2B (Homo sapiens), Q9UIF8; AlphaScreen BAZ2B-H3K14Ac peptide displacement; Potency, µM (titrated, usually from 114 µM), hits mostly inhibitors; 4.4% of 360,000 active; AID 504333, 2011; further: nearly all actives have a fitted effect of over 60% in size
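Complex of BAZ2B and biotin-H3K14Ac (50 nM apiece) forms over 30 min at RT, then faces library compounds up to 110 uM for another 30 min; AlphaScreen beads added, 20 min dark incubation, luminescence read.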
JMJD2A Tudor: qHTS Assay for Inhibitors of JMJD2A-Tudor Domain; Lysine-specific demethylase 4A (Homo sapiens), O75164; AlphaScreen JMJD2A-Tudor / H3K4me3 peptide binding; Potency, µM (top dose mostly 114 µM), usual class: inhibitors; 4.4% of 390,000 active; AID 504339, 2011; further: nearly all actives have a fitted effect of over 50% in size
Target sequence (O75164 whole entry, looked up, the tested form may be a part): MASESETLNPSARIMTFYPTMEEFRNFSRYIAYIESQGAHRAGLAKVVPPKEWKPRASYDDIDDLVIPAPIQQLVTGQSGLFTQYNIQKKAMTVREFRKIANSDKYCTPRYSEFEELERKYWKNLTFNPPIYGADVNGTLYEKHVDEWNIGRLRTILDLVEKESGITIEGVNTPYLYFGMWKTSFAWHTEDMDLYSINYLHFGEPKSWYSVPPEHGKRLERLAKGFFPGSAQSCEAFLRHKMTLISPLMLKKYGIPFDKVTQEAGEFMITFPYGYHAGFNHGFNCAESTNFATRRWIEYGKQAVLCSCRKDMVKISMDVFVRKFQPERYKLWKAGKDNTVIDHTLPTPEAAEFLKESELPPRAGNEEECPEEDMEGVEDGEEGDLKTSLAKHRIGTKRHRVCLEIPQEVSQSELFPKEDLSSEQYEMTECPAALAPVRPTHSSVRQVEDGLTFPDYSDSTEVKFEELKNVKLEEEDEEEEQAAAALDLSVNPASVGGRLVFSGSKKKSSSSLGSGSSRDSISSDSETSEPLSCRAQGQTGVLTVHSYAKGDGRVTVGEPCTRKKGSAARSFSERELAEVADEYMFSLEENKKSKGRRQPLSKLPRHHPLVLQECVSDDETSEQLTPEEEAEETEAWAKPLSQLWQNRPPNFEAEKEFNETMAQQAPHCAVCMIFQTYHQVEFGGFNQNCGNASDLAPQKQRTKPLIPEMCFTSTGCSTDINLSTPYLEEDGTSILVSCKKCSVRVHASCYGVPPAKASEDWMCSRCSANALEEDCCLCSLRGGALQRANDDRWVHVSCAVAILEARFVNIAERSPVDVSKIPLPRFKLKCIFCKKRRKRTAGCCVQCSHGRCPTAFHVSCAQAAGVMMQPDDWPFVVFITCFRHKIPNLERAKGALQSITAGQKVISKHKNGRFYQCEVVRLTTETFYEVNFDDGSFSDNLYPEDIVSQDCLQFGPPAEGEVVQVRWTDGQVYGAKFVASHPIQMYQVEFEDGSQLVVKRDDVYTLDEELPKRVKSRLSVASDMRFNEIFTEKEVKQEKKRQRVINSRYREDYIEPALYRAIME
HP1b chromo inh: HTS for Inhibitors of HP1-beta Chromodomain Interactions with Methylated Histone Tails | AlphaScreen HP1-beta / biotin-H3K9me3 peptide binding | Potency, µM (top dose mostly 114 µM), hits mostly inhibitors | 0.56% of 390,000 active | AID 540317, 2011; further: nearly all actives have a fitted effect of over 70% in size
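Compound inhibition of the preformed complex between 50 nM HP1-beta and 50 nM biotinylated H3K9me3 peptide was read by AlphaScreen. Buffer was PBS pH 7.4 with 0.01% Tween-20. Incubations ran 30 min at room temperature, with 10 ug/mL donor/acceptor beads.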
L3MBTL1 inh: qHTS Assay for the Inhibitors of L3MBTL1 | 0.66% of 230,000 active | Lethal(3)malignant brain tumor-like protein 1 (Homo sapiens), Q9Y468 | AlphaScreen L3MBTL1–H3K9me1 peptide binding | AID 485360, 2010 | Potency, µM (series often up to 57.1 µM), hits mostly inhibitors; further: nearly all actives have a fitted effect of over 60% in size
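L3MBTL1 50 nM + b-AHA-H3(1-15)K9me1 75 nM, 30 min RT; compound added, 30 min RT; streptavidin donor/Ni-chelate acceptor beads 10 ug/mL each final, 30 min RT dark; AlphaScreen read.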
VDR inh: Inhibitors of the vitamin D receptor (VDR): qHTS; Vitamin D3 receptor (Homo sapiens), P11473; VDR-SRC2-3 peptide fluorescence polarization, 2 h; Potency, µM, usual class: inhibitors; 0.93% of 400,000 active
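FP read-out; VDR + SRC2-3 coactivator peptide; 23 nl compound by pintool; 2 h RT incubation; reagents held at 4 deg C, protected from light.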
PLK1 PBD inh: qHTS for Inhibitors of PLK1-PDB (polo-like kinase 1 - polo-box domain): Primary Screen; Serine/threonine-protein kinase PLK1 (Homo sapiens), P53350; Plk1 PBD binding of FITC phosphopeptide, fluorescence polarization; Potency, µM, hits mostly inhibitors; 2.8% of 360,000 active; AID 720504, 2013; further: series mostly up to about 57 µM; nearly all actives have a fitted effect of over 65% in size
Numbers stand for hits; . = inactive; ? = inconclusive; / = no result given; [ ] = another dose, or the depositor's remark. An excerpt weighted towards active compounds, which were near 6.9% of everything screened. The call rests on the fitted dose curve; in most records, active means well fitted curve in the direction sought with a large enough effect; inconclusive means small, poorly fitted or top-dose-only effect, or another doubt; inactive means no such curve, though single readings can be large; an effect the other way counts as inactive or inconclusive.

SMILES	BAZ2B inh	JMJD2A Tudor	HP1b chromo inh	L3MBTL1 inh	VDR inh	PLK1 PBD inh
COc1ccc(N2C(=O)/C(=C/c3cccnc3)NC2=S)cc1	.	.	.	.	.	.
CC(Cc1n[nH]c(=S)n1N)c1ccccc1 (stereo not drawn)	.	3.2µM	?	/	.	27µM
Cc1ccc(NS(=O)(=O)c2cc(NC(=O)c3ccc4c(c3)NC(=O)CS4)ccc2C)c(C)c1	.	?	?	.	?	9.5µM
CSCCC(NS(=O)(=O)c1ccc(Cl)cc1)C(=O)O (stereo not drawn)	.	.	.	.	.	.
Fc1ccc(C2c3[nH]c4ccccc4c3CCN2CCCn2cccn2)cc1 (stereo not drawn)	40µM	?	.	.	.	.
Cc1ccsc1/C=N/NC(=O)c1ccccn1	50µM	.	.	.	.	.
COc1ccc(C(=O)Nc2nc3nc(C)c(Cl)c(=O)n3[nH]2)cc1	.	.	.	/	.	/
COc1cccc(C(=O)N2CCC(N3CC(C)OC(C)C3)CC2)c1 (stereo not drawn)	50.1µM	6.31µM	?	.	.	.
COc1ccccc1N1CCN(Cc2nc(N)nc(Nc3ccccc3)n2)CC1	.	50µM	.	.	.	.
CN(C)C(N)=NCCC[C@H](N)C(=O)O	/	89µM	.	/	.	.
CNc1nc(-c2c(C)[nH]c3ccc(OC)cc23)cs1	50µM	?	.	/	.	.
Cc1cc(NS(=O)(=O)c2ccc(NC(=O)COc3ccc(Br)cc3)cc2)nc(C)n1	.	20µM	.	/	?	2.67µM
Cc1ccc(NC(=O)Cn2ccn(Cc3ccc(Cl)cc3)c(=O)c2=O)cc1C	.	.	.	/	.	/
C#CCOCCOCCOCCNc1nc(N2CCN(C(=O)CCCCCCCCCCNC(=O)[C@H](CO)n3cc(CCCSC)nn3)CC2)nc(N2CCN(C(=O)CCCCCCCCCCNC(=O)[C@H](CCCCN)n3cc(C[C@@H](C)CC)nn3)CC2)n1	?	/	/	.	/	/
CN(C(=O)c1ccc2c(c1)N(Cc1ccc(F)cc1)C(=O)c1ccccc1S2(=O)=O)C1CCCCC1	.	.	.	/	.	/
O=C(CCCN1C(=O)/C(=C/c2cccs2)SC1=S)Nc1cccc(O)c1	?	40µM	?	/	.	.
Cc1cccc(N=N/C(=C\O)C(=O)c2ccc(Br)cc2)c1	?	?	.	?	.	.
CCC(=O)NC(c1ccco1)c1cc(Cl)c2ccccc2c1O (stereo not drawn)	.	.	.	.	.	/
COc1ccc2[nH]cc(CCNC(=O)c3cnn(-c4ccccc4Cl)c3C3CCN(C(=O)OC(C)(C)C)CC3)c2c1	?	?	.	/	.	/
CC(C)CCOP(=O)(c1ccc(N(C)C)cc1)C(O)c1ccccn1 (stereo not drawn)	.	.	.	.	.	.
Cc1ccc(NS(=O)(=O)c2ccc3c(c2)N(C)C(=O)CO3)cc1C	/	.	/	/	/	/
Cc1cccc(N2CCN(C(=S)Nc3ccc4nc5n(c(=O)c4c3)CCCCC5)CC2)c1C	.	.	.	.	.	.
Oc1c(N=Nc2nn[nH]n2)ccc2ccccc12	/	/	/	/	/	16.8µM
O/N=C/c1ccccc1Oc1ccccc1	.	.	.	.	.	.
O=C(Nc1ccc(F)cc1F)C1CCN(S(=O)(=O)c2ccc3[nH]c(=O)ccc3c2)CC1	.	.	.	/	.	/
SMILES	BAZ2B inh	JMJD2A Tudor	HP1b chromo inh	L3MBTL1 inh	VDR inh	PLK1 PBD inh
c1ccc(-c2cc(-c3ccccc3)c3c(n2)-c2ccccc2OC3)cc1	.	.	.	/	.	/
COc1cccc(CNCCNC(=O)c2ccco2)c1OC	50µM	?	.	/	.	19µM
COc1cc(C(CCN2CCOCC2)c2c(OC)cc(OC)c3c2OC(=O)CC3c2ccc(N(C)C)cc2)cc(OC)c1OC (stereo not drawn)	14.1µM	28.2µM	?	/	.	.
O=C(O)Cc1nnc(-c2cc3ccccc3[nH]2)s1	/	.	/	/	/	/
CCn1c(CSc2nc3ccccc3s2)nnc1SCC(=O)c1ccc2c(c1)OCCO2	.	79µM	.	.	.	.
OCCN(Cc1ccccc1)Cc1cccc(Cl)c1Cl	50µM	10µM	?	.	.	.
